Measurements as given in PubChem BioAssay (Tox21).
Inconclusive results are not listed. The source made the active and inactive calls. Calls follow the shape of the dose curve; as a rule, active = well fitted activation curve with a large enough effect in the repeat runs; inconclusive = weak or mixed curves; inactive = no such curve, though single readings can be large or run the other way.

Assay: qHTS assay to identify small molecule agonists of the estrogen related receptor (ERR) signaling pathway (AID 1224820)
Settings: ERR reporter cell line, luciferase agonist mode; series mostly up to 46.1 µM
Excerpt: National Center for Advancing Translational Sciences [NCATS]
NIH Chemical Genomics Center [NCGC]
U.S. Environmental Protection Agency [EPA]
National Institutes of Environmental Health Sciences [NIEHS]
National Toxicology Program [NTP]
Estrogen related receptors (ERRs), the first orphan nuclear receptors discovered, play an important role in the control of cellular energy metabolism. ERRs are required for high-energy production in response to the environmental challenges. ERR-alpha was also identified as an adverse marker for breast cancer progression; ERR-alpha-positive tumors have a poor prognosis. To screen and to identify environmental compounds that perturb the ERR signaling pathways could provide valuable information for potential therapeutic or preventive measures in the treatment of metabolic disease. For identifying ERR agonists, ERR cell line (provided by NTP) has been used to screen LOPAC library.
The ERR cells were dispensed at 2,000 cells/5 ul/well in 1536-well white plates using a Multidrop dispenser. After the assay plates were incubated at a 37 C/5% CO2 incubator for 6 hours, 23 nL of compounds dissolved in DMSO, positive and negative controls or DMSO only was transferred to the assay plate by a pin tool. The plates were incubated at 37 C for 18 hours. 4 ul/well of One-Glo reagent was added into the assay plates using a Flying Reagent Dispenser. After 30 min incubation at room temperature, the luminescence intensity in the plates was measured using a ViewLux plate reader.

Row | SMILES | outcome
1 | CN1CCC[C@@H]1Cc1c[nH]c2ccc(CCS(=O)(=O)c3ccccc3)cc12 | inactive
2 | C[C@]12CCC(=O)C=C1CC[C@@H]1[C@@H]2CC[C@@]2(C)[C@H]1CC[C@]2(O)C(=O)CO | inactive
3 | CC1=C(CC(=O)O)c2cc(F)ccc2/C1=C\c1ccc(S(C)(=O)=O)cc1 | inactive
4 | CN1CCN(C2=Nc3ccccc3Oc3ccc(Cl)cc32)CC1 | inactive
5 | COc1ccccc1N1CCN(CCCNc2cc(=O)n(C)c(=O)n2C)CC1 | inactive
6 | O=C(O)CN(CCN(CC(=O)O)CC(=O)O)CCN(CC(=O)O)CC(=O)O | inactive
7 | CNCCC(Oc1ccccc1OC)c1ccccc1 (stereo not given) | inactive
8 | CCCN(CCC)C(=O)C(CCC(=O)O)NC(=O)c1ccccc1 (stereo not given) | inactive
9 | NC/C=C/C(=O)O | inactive
10 | O=C1N(c2ccccc2)c2ccccc2C1(Cc1ccncc1)Cc1ccncc1 | inactive
